This passage reports Potency and activity change, negative = inhibition results from PubChem BioAssay (NCATS).

Inconclusive results are not listed. A call without a number means that no potency is given here. Calls of active or inactive are those of the source. Calls follow the shape of the full dose curve.

Assay [1] can be described thus: Cytotoxicity counterscreen for inhibitors of SARS-CoV-2 cell entry (AID 1645845). Also: nearly all actives have a fitted effect of over 50% in size. The method, boiled down: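 After a 15 min room-temperature ATPLite 1step step, luminescence reflected ATP remaining in HEK293-ACE2 cells exposed to compound for 1 h plus 48 h at 37 C, with percent activity set by cell and no-cell controls.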
Assay [2] in a line: Primary qHTS to identify inhibitors of SARS-CoV-2 cell entry (AID 1645846). Also: nearly all actives have a fitted effect of over 45% in size. The settings on record: activity change, negative = inhibition: at 57.1 µM (top of the series) unless noted. The method in brief:
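Data are normalized to wells receiving SARS-CoV-2-S pseudoparticles and those given bald particles. Entry signal was luciferase luminescence in stable hACE2 Expi293F cells, 48 hr post-infection, after 1 hr compound pretreatment.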
For orientation: qHTS replaces the single test concentration by a dilution series.

Consider `Cc1cnc(NC(=O)C2=C(O)c3ccccc3S(=O)(=O)N2C)s1`, for which the Potency result in assay [1] and in assay [2] was “inactive” each time. For the same molecule, the activity change, negative = inhibition in assay [2] was -28.9%.

`Nc1ccc(S(=O)(=O)Nc2ccc(Cl)nn2)cc1`: the Potency result in assay [2] was “inactive”.

On to `CN1C(C(=O)Nc2ccccn2)=C(O)c2sccc2S1(=O)=O`, for which the Potency result in assay [2] is “inactive”.

On to `CNNCc1ccc(C(=O)NC(C)C)cc1`, for which the Potency result in assay [1] is “inactive”. In assay [2], the Potency entry is “inactive” and the activity change, negative = inhibition stood at 3.71%.

On to `NCCS(=O)(=O)O`, for which the Potency entry in assay [1] was “inactive”. Besides, in assay [2], the Potency entry is “inactive” and the activity change, negative = inhibition was -2.14%.

As to `COCCCN1CCC(NC(=O)c2cc(Cl)c(N)c3c2OCC3)CC1`, the Potency result in assay [1] was “inactive”. In assay [2], the Potency result was “inactive” and the activity change, negative = inhibition is -5.91%.

As to `O=C(NC(Cc1cc(=O)[nH]c2ccccc12)C(=O)O)c1ccc(Cl)cc1` (stereo not given), the Potency result in assay [1] and in assay [2] was “inactive” in each case. Also, in assay [2], the activity change, negative = inhibition was found to be 1.86%.

Take `NC(=O)c1cnccn1`: the Potency result in assay [1] is “inactive”. Further, in assay [2], the Potency entry was “inactive” and the activity change, negative = inhibition was -28%.
